# Results filed as inconclusive are left out. A call without a number means that no potency is given here. A number with no mark means an inactive call. The source made the active and inactive calls. Calls come from the whole dose curve; as a rule, active = well fitted curve in the direction sought with a large enough effect; inconclusive = small, poorly fitted or top-dose-only effect, or another doubt; inactive = no such curve, though single readings can be large; an effect the other way counts as inactive or inconclusive.
# Key:
# SKOV3 = assay: Primary qHTS to identify gynecologic anti-cancer compounds using libraries of approved drugs and bioactive compounds (AID 1345084); conditions: Gynecologic cancer cell panel viability, ATPlite luminescence, 48 h; series mostly up to 57.5 µM; note: nearly all actives have a fitted effect of over 55% in size; note: potency is the fitted concentration of half-maximal effect
# Method in brief: (§1)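 In this quantitative HTS, cell killing is estimated from loss of ATP-dependent luciferase light. Cells see five compound concentrations over a 48 h exposure.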
# Tov112D = assay: as above; conditions: Gynecologic cancer cell panel viability, ATPlite luminescence, 48 h; series mostly up to 57.5 µM
# Method in brief: as §1
# [1] = Drug repurposing screens with cells derived from glioblastoma tumor samples (AID 1345199); conditions: GBM patient neurospheres viability, ATP luminescence, 48 h; note: nearly all actives have a fitted effect of over 40% in size; note: potency is the fitted concentration of half-maximal effect
# Method in brief: (§2)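 Four patient lines of CD133+ GBM neurospheres were screened at several concentrations; hits were retested in those lines plus three slower-growing GBM lines, using 48-hour treatment and ATP-based viability.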
# astro = assay: as above; conditions: viability, ATP luminescence, 48 h; series mostly up to 45.9 µM
# Method in brief: as §2
# Tov-21-G = assay: Primary qHTS to identify gynecologic anti-cancer compounds using libraries of approved drugs and bioactive compounds (AID 1345084); conditions: Gynecologic cancer cell panel viability, ATPlite luminescence, 48 h; series mostly up to 57.5 µM; note: nearly all actives have a fitted effect of over 55% in size; note: potency is the fitted concentration of half-maximal effect
# Method in brief: as §1
# [2] = qHTS assay to identify inhibitors of the type 1 interferon - major histocompatibility complex class I in skeletal muscle: Counter screen cell viability and HiBit confirmation (AID 1347412); conditions: iHSKM muscle cells + IFN-b, HiBiT or CellTiter-Glo, 24 h, at 45.9 µM (top of the series); note: nearly all actives have a fitted effect of over 60% in size
# Method in brief: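 Luminescence read-out: Nano-Glo HiBiT lytic signal from C-terminally HiBiT-tagged HLA-B in CRISPR-edited human myoblasts, plus CellTiter Glo ATP as viability counter screen. IFN-beta 4.0 ng/ml; 24 hrs treatment at 37 C, 5% CO2.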
smiles,measurement,setting,value
COC1CC(=O)C23C(=O)NC(Cc4c[nH]c5ccccc45)C2C(C)C2(C)OC2C3/C=C/CC(C)CC1O (stereo not given),Potency,SKOV3,8.91 µM (active)
same,Potency,Tov112D,inactive
O=C(Nc1ccc(-c2ccnc(Nc3ccc(N4CCOCC4)cc3)n2)cc1)C1CCCN1 (stereo not given),Potency,SKOV3,inactive
same,Potency,Tov112D,inactive
CC1CC(=O)C2=C(C1)C1OC1C1(O)C2C(=O)c2cccc(O)c2C1O (stereo not given),Potency,SKOV3,inactive
same,Potency,Tov112D,0.0891 µM (active)
CN[C@H]1CC[C@@H](c2ccc(Cl)c(Cl)c2)c2ccccc21,Potency,SKOV3,28.2 µM (active)
same,"activity, negative = cell killing","[1]; at 46.1 µM (top of the series), tumour line C",17.5%
same,Potency,[1]; tumour line A,2.24 µM (active)
same,Potency,[1]; tumour line B,17.8 µM (active)
same,Potency,[1]; tumour line D,6.31 µM (active)
same,Potency,astro,20 µM (active)
CC(C)S(=O)(=O)Nc1ccc(F)c(C(=O)c2c[nH]c3ncc(-c4cccnc4)cc23)c1F,Potency,SKOV3,25.1 µM (active)
same,Potency,Tov112D,inactive
CC(C)(O)C1CC(=O)C2(C)C(CCC3(C)C(c4ccoc4)OC(=O)C4OC432)C12CCC(=O)OC2 (stereo not given),Potency,SKOV3,inactive
same,Potency,Tov-21-G,inactive
same,Potency,Tov112D,inactive
COC(=O)c1ccc2c(c1)[nH]c1ncnc(NCCCN3CCCCC3)c12,Potency,SKOV3,inactive
same,Potency,Tov-21-G,inactive
same,Potency,Tov112D,inactive
C=C1C(=O)O[C@@H]2/C=C(\C)CC/C=C(\C)CC[C@@H]12,Potency,SKOV3,inactive
same,Potency,Tov112D,inactive
O=C(NCCCn1ccnc1)c1cc(-c2ccco2)on1,Potency,SKOV3,inactive
same,Potency,Tov112D,inactive
COc1ccc2c(NC(=O)Nc3cccc(C(F)(F)F)n3)ccnc2c1,Potency,SKOV3,inactive
same,Potency,Tov-21-G,inactive
same,Potency,Tov112D,inactive
C=C(C)Cn1c(SCC(=O)c2cccs2)nc2sc3c(c2c1=O)CCCC3,Potency,SKOV3,inactive
same,Potency,Tov112D,inactive
CCNc1nc(Nc2cc(F)c(C(=O)N3CCOCC3)cc2OC)ncc1C(F)(F)F,Potency,SKOV3,inactive
same,Potency,Tov112D,inactive
C=C1CC2OC(=O)C(COC)C2C(OC(=O)/C(C)=C\C)CC2(C)OC1=CC2=O (stereo not given),Potency,SKOV3,inactive
same,Potency,Tov112D,inactive
O=C(NCc1cccs1)c1cc2nc(-c3ccco3)cc(C(F)(F)Cl)n2n1,Potency,SKOV3,inactive
same,Potency,Tov-21-G,inactive
same,Potency,Tov112D,inactive
CO[C@H]1C[C@@H]2CC[C@@H](C)[C@@](O)(O2)C(=O)C(=O)N2CCCC[C@H]2C(=O)O[C@H]([C@@H](C)C[C@@H]2CC[C@@H](O)[C@H](OC)C2)CC(=O)[C@H](C)/C=C(\C)[C@@H](O)[C@@H](OC)C(=O)[C@H](C)C[C@H](C)/C=C/C=C/C=C/1C,Potency,SKOV3,inactive
same,Potency,Tov112D,inactive
C=C1C(=O)O[C@@H]2[C@H]3C(C)=CC(=O)C3=C(C)[C@@H](OC(=O)/C(C)=C\C)[C@H](O)[C@@H]12,Potency,SKOV3,inactive
same,Potency,Tov112D,inactive
CCn1c(=O)c(-c2ccc(-c3cncs3)cc2Cl)cc2cnc(Nc3ccc(N4CCN(C)CC4)cc3)nc21,Potency,SKOV3,inactive
same,Potency,Tov112D,inactive
COc1ccc(C(=O)O[C@H]2C=COC=C3C=C4C(=O)N(C)C(=S)C(=O)N4[C@@H]32)cc1Oc1cc(C=O)ccc1O,Potency,SKOV3,inactive
same,Potency,Tov112D,inactive
Oc1cccc(-c2c3nc(c(-c4cccc(O)c4)c4ccc([nH]4)c(-c4cccc(O)c4)c4nc(c(-c5cccc(O)c5)c5ccc2[nH]5)CC4)C=C3)c1,Potency,SKOV3,inactive
same,Potency,Tov112D,inactive
same,Potency,astro,25.1 µM (active)
C=C(C)C(=O)OC1CC(CO)CCC/C(CO)=C/C2OC(=O)C(=C)C21 (stereo not given),Potency,SKOV3,inactive
same,Potency,Tov112D,inactive
OC(c1ccc(-c2ccc(CN3CCN(Cc4ccncc4)CC3)cc2)c(F)c1)(C(F)(F)F)C(F)(F)F,Potency,SKOV3,inactive
same,Potency,Tov-21-G,inactive
same,Potency,Tov112D,inactive
same,"activity change, negative = inhibition",[2]; HiBiT,-18.6%
same,"activity change, negative = inhibition",[2]; Viability,-8.6%
COc1cc2c(cc1-c1c(C)noc1C)ncc1[nH]c(=O)n(C(C)c3ccccn3)c12 (stereo not given),Potency,SKOV3,12.6 µM (active)
same,Potency,Tov112D,inactive
C=C1C(=O)O[C@@H]2C[C@@]3(C)CCCC(=C)[C@]3(O)C[C@H]12,Potency,SKOV3,inactive
same,Potency,Tov112D,inactive
C=C1C(=O)OC2C(OC(=O)C=C(C)C)C(C)=C3C(=O)C=C(C)C3C(O)C12 (stereo not given),Potency,SKOV3,12.6 µM (active)
same,Potency,Tov112D,inactive
O=C(NCCCc1ccccc1)c1cccc(-c2cc(O)c3ncccc3c2)c1,Potency,SKOV3,11.2 µM (active)
same,Potency,Tov-21-G,inactive
same,Potency,Tov112D,17.8 µM (active)
CCn1nc(C2CCN(C(=O)CCO)CC2)nc1-c1cnc(N)c(-c2nnc(C(C)(C)C)o2)n1,Potency,SKOV3,1.78 µM (active)
same,Potency,Tov112D,inactive
same,"activity change, negative = inhibition",[2]; HiBiT,-28.4%
c1ccc(-c2ccc(CNc3nc(-c4ccccn4)nnc3-c3ccccc3)cc2)cc1,Potency,SKOV3,12.6 µM (active)
same,Potency,Tov112D,11.2 µM (active)
CC1(C)CC[C@]2(C(=O)O[C@@H]3O[C@H](CO)[C@@H](O)[C@H](O)[C@H]3O)CC[C@]3(C)C(=CCC4[C@@]5(C)CC[C@H](O[C@@H]6O[C@H](C(=O)O)[C@H](O)[C@H](O)[C@H]6O)C(C)(C)C5CC[C@]43C)[C@@H]2C1 (stereo not given in full),Potency,SKOV3,inactive
same,Potency,Tov112D,inactive

# — PubChem BioAssay (NCATS)
